Test results: PubChem BioAssay AID1159580 (chemical genetic matrix, 2015)
Screen size: about 5,500 compounds; about 2,000 (36%) were called active. Not shown: some 18% with an inconclusive outcome. No stated cut-off is given here; in the data, active means normalized growth mostly below about 0.91 (no sharp cut-off); inconclusive means no clear call, values can overlap the other calls; inactive means mostly above about 0.92. Some of the results follow.

Assay: chemical genetic growth profiling, strain panel (AID 1159580);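 further: tested at 20 µM; growth read once vehicle control cultures reached saturation at 30 °C; 1 = growth at the plate median or of vehicle wells; lower values mean less growth of the strain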
Settings: S. cerevisiae deletion strains, growth OD
[1] = locus YAR019C, strain CDC15, hits give low values
[2] = locus YBL105C, strain PKC1, hits give low values
[3] = locus YBR135W, strain CKS1, hits give low values
[4] = locus YBR136W, strain MEC1, hits give low values
[5] = locus YBR160W, strain CDC28, hits give low values
[6] = locus YDL017W, strain CDC7, hits give low values
[7] = locus YDL028C, strain MPS1, hits give low values
[8] = locus YDL101C, strain DUN1, hits give low values
[9] = locus YDL108W, strain KIN28, hits give low values
[10] = locus YDL132W, strain cdc53, hits give low values
[11] = locus YDL214C, strain PRR2, hits give low values
[12] = locus YDR052C, strain DBF4, hits give low values
[13] = locus YDR054C, strain cdc34, hits give low values
[14] = locus YDR226W, strain ADK1, hits give low values
[15] = locus YDR477W, strain SNF1, hits give low values
[16] = locus YER123W, strain YCK3, hits give low values
[17] = locus YER133W, strain GLC7, hits give low values
[18] = locus YFL009W, strain cdc4, hits give low values
[19] = locus YFL029C, strain CAK1, hits give low values
[20] = locus YFR003C, strain YPI1, hits give low values
[21] = locus YFR019W, strain FAB1, hits give low values
[22] = locus YFR028C, strain CDC14, hits give low values
[23] = locus YGR040W, strain KSS1, hits give low values
[24] = locus YGR052W, strain FMP48, hits give low values
[25] = locus YGR092W, strain DBF2, hits give low values
[26] = locus YHR030C, strain SLT2, hits give low values
[27] = locus YHR079C, strain IRE1, hits give low values
[28] = locus YHR082C, strain KSP1, hits give low values
[29] = locus YHR205W, strain SCH9, hits give low values
[30] = locus YIL147C, strain SLN1, hits give low values
[31] = locus YJL095W, strain BCK1, hits give low values
[32] = locus YJL128C, strain PBS2, hits give low values
[33] = locus YJL157C, strain FAR1, hits give low values
[34] = locus YJR016C, strain ILV3, hits give low values
[35] = locus YJR066W, strain TOR1 (second series), hits give low values
[36] = locus YJR066W, strain TOR1, hits give low values
[37] = locus YKL048C, strain ELM1, hits give low values
[38] = locus YKL067W, strain YNK1, hits give low values
[39] = locus YKL101W, strain HSL1, hits give low values
[40] = locus YKL193C, strain SDS22, hits give low values
[41] = locus YKL203C, strain TOR2, hits give low values
[42] = locus YLR113W, strain HOG1, hits give low values
[43] = locus YLR133W, strain CKI1, hits give low values
[44] = locus YLR403W, strain SFP1, hits give low values
[45] = locus YML070W, strain DAK1, hits give low values
[46] = locus YMR001C, strain CDC5, hits give low values
[47] = locus YMR205C, strain PFK2 (second series), hits give low values
[48] = locus YMR277W, strain FCP1, hits give low values
[49] = locus YNL006W, strain LST8, hits give low values
[50] = locus YNL020C, strain ARK1, hits give low values
[51] = locus YNL161W, strain CBK1, hits give low values
[52] = locus YNL183C, strain NPR1, hits give low values
[53] = locus YNL207W, strain RIO2, hits give low values
[54] = locus YNL222W, strain SSU72, hits give low values
[55] = locus YNL307C, strain MCK1 (second series), hits give low values
[56] = locus YOL078W, strain AVO1, hits give low values
[57] = locus YOL136C, strain PFK27, hits give low values
[58] = locus YOR061W, strain CKA2, hits give low values
[59] = locus YOR119C, strain RIO1, hits give low values
[60] = locus YOR231W, strain MKK1, hits give low values
[61] = locus YOR329C, strain SCD5, hits give low values
[62] = locus YPL031C, strain PHO85, hits give low values
[63] = locus YPL153C, strain RAD53, hits give low values
[64] = locus YPL204W, strain HRR25, hits give low values
[65] = locus YPL209C, strain IPL1, hits give low values
[66] = locus YPL256C, strain CLN2, hits give low values
[67] = locus YPR025C, strain CCL1, hits give low values
[68] = locus YPR106W, strain ISR1, hits give low values
[69] = locus YPR111W, strain DBF20, hits give low values
[70] = strain NNK1, hits give low values
[71] = strain TSCII, hits give low values

Measured: normalized growth

FC(F)(F)Oc1ccc(OCc2n[nH]c(=S)n2-c2ccc(Cl)cc2)cc1
inactive: [1] 0.984 | [2] 0.986 | [3] 0.989 | [4] 0.996 | [5] 0.991 | [6] 0.995 | [7] 0.99 | [8] 0.983 | [9] 0.987 | [10] 0.981 | [11] 1 | [12] 0.987 | [13] 0.989 | [14] 0.98 | [15] 0.994 | [16] 0.889 | [17] 1 | [18] 0.988 | [19] 0.985 | [20] 0.987 | [21] 0.988 | [22] 0.989 | [23] 1.01 | [24] 1.1 | [25] 0.944 | [26] 0.967 | [27] 1.07 | [28] 1.05 | [29] 1.01 | [30] 0.988 | [31] 1.15 | [32] 0.956 | [33] 1 | [34] 0.996 | [35] 0.986 | [36] 1.13 | [37] 0.965 | [38] 1.02 | [39] 0.986 | [40] 0.982 | [41] 1.05 | [42] 1.07 | [43] 1 | [44] 1 | [45] 1.01 | [46] 0.983 | [47] 1.01 | [48] 0.99 | [49] 0.986 | [50] 0.994 | [51] 0.989 | [52] 1.12 | [53] 0.99 | [54] 0.985 | [55] 0.999 | [56] 0.986 | [57] 0.994 | [58] 1.01 | [59] 1.02 | [60] 1.09 | [61] 0.99 | [62] 0.973 | [63] 0.983 | [64] 0.975 | [65] 0.987 | [66] 1.04 | [67] 0.991 | [68] 0.996 | [69] 0.992 | [70] 0.999 | [71] 0.987

FC(F)(F)Sc1ccc(OCc2n[nH]c(=S)n2-c2ccccc2)cc1
inactive: [1] 0.989 | [2] 0.983 | [3] 0.988 | [4] 0.983 | [5] 0.988 | [6] 0.987 | [7] 0.986 | [8] 0.981 | [9] 0.987 | [10] 0.993 | [11] 0.945 | [12] 0.989 | [13] 0.978 | [14] 0.981 | [15] 0.943 | [16] 0.873 | [17] 0.911 | [18] 0.983 | [19] 0.989 | [20] 0.988 | [21] 0.936 | [22] 0.993 | [23] 0.949 | [24] 0.939 | [25] 0.874 | [27] 0.896 | [28] 0.963 | [29] 0.957 | [30] 0.984 | [31] 0.917 | [32] 0.94 | [33] 0.92 | [34] 0.984 | [35] 0.906 | [36] 0.945 | [37] 0.953 | [38] 0.934 | [39] 0.891 | [40] 0.994 | [41] 0.961 | [43] 0.938 | [44] 0.954 | [45] 0.92 | [46] 0.991 | [47] 0.946 | [48] 0.992 | [49] 0.986 | [50] 0.904 | [51] 0.986 | [52] 0.879 | [53] 0.985 | [54] 0.99 | [55] 0.91 | [56] 0.996 | [57] 0.931 | [58] 0.971 | [59] 1 | [60] 0.907 | [61] 0.985 | [62] 0.909 | [63] 0.916 | [64] 0.893 | [65] 0.984 | [67] 0.989 | [68] 0.979 | [69] 0.959 | [70] 0.977 | [71] 0.983
active: [26] 0.814 | [42] 0.82 | [66] 0.82

CC(C)(C)OC(=O)NCc1n[nH]c(=S)n1-c1ccccc1
inactive: locus YAL013W, strain DEP1, hits give low values 1.03 | locus YBR229C, strain ROT2, hits give low values 1.01 | [8] 1.02 | locus YDL134C, strain PPH21, hits give low values 1.01 | locus YDR150W, strain NUM1, hits give low values 1 | locus YEL061C, strain CIN8, hits give low values 0.993 | locus YGR078C, strain PAC10, hits give low values 1.01 | locus YGR229C, strain SMI1, hits give low values 0.999 | [26] 1.09 | locus YHR087W, strain rtc3, hits give low values 1.01 | locus YJR043C, strain POL32, hits give low values 1.04 | locus YJR075W, strain HOC1, hits give low values 0.995 | locus YLR039C, strain RIC1, hits give low values 0.998 | locus YLR058C, strain SHM2 (second series), hits give low values 1.02 | locus YLR085C, strain ARP6, hits give low values 1.02 | locus YLR262C, strain YPT6, hits give low values 1.07 | locus YML094W, strain GIM5, hits give low values 1.01 | locus YMR219W, strain ESC1, hits give low values 1.01 | locus YMR263W, strain SAP30, hits give low values 1.01 | locus YNL153C, strain GIM3, hits give low values 0.958 | locus YNL298W, strain CLA4 (second series), hits give low values 1.06 | locus YNL322C, strain KRE1, hits give low values 0.999 | locus YNR030W, strain Alg12, hits give low values 1.01 | locus YPL055C, strain LGE1, hits give low values 1.02 | locus YPL241C, strain CIN2, hits give low values 0.994 | locus YPR135W, strain CTF4, hits give low values 1.12
